From PubChem BioAssay
WT yeast gro inh = growth inhibition of WT yeast, mitochondrial fusion screen | mitochondrial fusion phenotypic screen, WT strain | 190,000 tested, 2.1% active | inhibition, % at 10 µM; in the data active = inhibition above about 58%; tested in S. cerevisiae
ROMK mod = modulates human ROMK potassium channel activity; 130,000 tested, 2% active; Tet-inducible ROMK, thallium flux fluorescence; actives lie on both sides; P48048; B-score at 10 µM;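 active = signal ratio slope over the read window, or its plate-corrected B-score, at least 3 SD from the plate mean, either direction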;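 also: B-score of the F/F0 ratio slope over 7 to 12 s after thallium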
Target sequence (P48048 whole entry, looked up): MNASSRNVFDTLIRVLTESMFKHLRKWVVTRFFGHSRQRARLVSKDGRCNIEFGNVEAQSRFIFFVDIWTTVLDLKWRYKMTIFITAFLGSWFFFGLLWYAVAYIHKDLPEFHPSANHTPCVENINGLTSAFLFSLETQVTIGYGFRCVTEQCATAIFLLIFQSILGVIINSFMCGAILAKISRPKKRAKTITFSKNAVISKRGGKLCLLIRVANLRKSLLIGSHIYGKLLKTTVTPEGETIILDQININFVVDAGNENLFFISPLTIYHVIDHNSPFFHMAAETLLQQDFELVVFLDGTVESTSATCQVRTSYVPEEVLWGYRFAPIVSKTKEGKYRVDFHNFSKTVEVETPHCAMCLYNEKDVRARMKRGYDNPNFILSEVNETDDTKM
Arbovirus inh = arbovirus infection inhibition; arbovirus infection cell-based antiviral screen; AID 1251; 200,000 tested, 0.37% active; inhibition, % at 10 µM; in the data active = inhibition above about 30%
PERK inhibitor = blocks human PERK kinase | inhibition, % at 5.6 µM | CHO PERK-DD fusion, SEAP luminescence translation reporter | 220,000 tested, 0.17% active;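 active = inhibition above the mean inhibition of all tested compounds plus 3 SD, set separately per screening campaign, cut at about 2.9% in these data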;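 also: PERK kinase domain activated by AP20187 dimerizer at 100 nM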
ROMK hit retest = confirmation of human ROMK potassium channel modulators. shares compounds with ROMK mod. ROMK thallium flux, fluorescence ratio; stronger effect = lower value. normalized thallium flux (F/F0 slope) at 10 µM. 3,000 tested, 54% active;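 active = Flux at 10 µM at least 3 SD below or above vehicle control mean in one or both replicates; inconclusive = no clear call, values can overlap the other calls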
Numbers stand for hits; 0 = inactive; ? = inconclusive; - = no result given. This is a sample that favours compounds with a hit; in the whole collection about 3.3% have one here.

SMILES	WT yeast gro inh	ROMK mod	Arbovirus inh	PERK inhibitor	ROMK hit retest
O=C(OCc1cc2ccccc2[nH]c1=O)c1ccccn1	0	-	0	0	-
O=C(/C=C/c1ccccc1[N+](=O)[O-])c1ccccc1Br	69	-6.1	0	0	0.049
CCCCCc1ccc(OCCCC[n+]2ccccc2)c(CCCCC)c1	86	-4.9	0	0	0.055
CNc1nc(Nc2ccc(C(C)=O)cc2)nc(OC(C(F)(F)F)C(F)(F)F)n1	0	0	0	0	-
O=C(O)c1ccc(COc2ccc(Cl)cc2)o1	0	-	0	0	?
Cc1ccc(OCCn2c(CCNC(=O)C(C)C)nc3ccccc32)cc1	0	0	0	0	-
COc1cccc(NC(=S)N(Cc2cccc(Br)c2)CC2CCC(C(=O)O)CC2)c1 (stereo not drawn)	0	0	0	0	-
O=C(CC1=NCCNC(c2ccccc2)C1)c1ccccc1O (stereo not drawn)	-	-2.3	0	0	?
CCOC(=O)C1(S(=O)(=O)c2ccccc2)CCN(Cc2ccc(Cl)cc2)CC1	0	0	0	0	-
COc1ccc(-n2cnnc2SCC(=O)Nc2cccnc2Cl)cc1	0	0	0	0	-
CC(=O)c1ccc(N2CCN(S(=O)(=O)c3cccc4nsnc34)CC2)cc1	0	0	0	0	-
CCCCN(C)C(=O)C1CCN(Cc2ccc(OCc3ccccc3)cc2)CC1	0	-4.4	0	0	0.061
O=C1CCCc2nc3nc4ccccc4n3cc21	0	0	0	0	-
COc1ccc(OC)c(NC(=O)CSc2ncnc3c2cnn3-c2ccccc2Cl)c1	0	-3.2	0	0	0.06
O=C(CSCc1ccc(Cl)cc1)Nc1ccccc1O	0	2.3	0	0	0
O=C(OCCN1CCN(c2ncc(C(F)(F)F)cc2Cl)CC1)c1ccc(F)cc1	0	-	0	0	-
c1ccc(-c2csc3ncnc(N4CCOCC4)c23)cc1	0	0	0	0	-
CCOC(=O)c1oc2nc3c(cc2c1N)COC(C)(C)C3	0	3.5	0	0	0
O=S(=O)(c1ccc(Br)s1)n1cccn1	0	-	0	0	-
CCOC(=O)N/N=C/c1ccccc1F	0	-14	0	0	0
O=C(Cn1ncc2c3ccccc3n(Cc3ccc(F)cc3)c2c1=O)N1CCN(c2ncccn2)CC1	0	-2.9	0	0	0.067
CCCCCCCOC(=O)C[N+](C)(C)CCOC1CC2CCC1(C)C2(C)C (stereo not drawn)	78	-	0	0	0.043
Cn1c(=O)n(C)c2cc(NS(=O)(=O)c3ccc4c(c3)CCCC4)ccc21	0	-2	0	0	?
O=C1c2cccc3cccc(c23)C(=O)N1OS(=O)(=O)c1ccc(Br)cc1	0	-	0	0	-
COc1cc(C(C(=O)NC2CCCCC2)N(Cc2ccco2)C(=O)c2cnccn2)cc(OC)c1OC (stereo not drawn)	0	-13	0	0	0
SMILES	WT yeast gro inh	ROMK mod	Arbovirus inh	PERK inhibitor	ROMK hit retest
CCc1c(-c2n[nH]c(=S)n2Cc2ccccc2)csc1C	0	-	0	0	-
O=C1N=C2N(CCN3CCCCC3)c3ccccc3N2/C1=C\c1ccc([N+](=O)[O-])o1	0	0	0	0	-
O=[N+]([O-])c1ccc(S(=O)(=O)CC(CN2CCCCC2)N2CCCCC2)cc1 (stereo not drawn)	0	-4.77	0	0	0.0529
Cc1ccc(C(=O)Nc2ncc3c(n2)CC(c2ccco2)CC3=O)cc1 (stereo not drawn)	0	0	0	0	-
O=C(C1CCCN(Cc2ccccc2Br)C1)N1CCCCC1 (stereo not drawn)	0	0	0	0	-
CC(C)CNC(=O)c1c(N)n(/N=C/c2cccnc2)c2nc3ccccc3nc12	-	0	-	-	-
Cn1nc(C(F)(F)F)c2cc(C(=O)Nc3ccc(F)cc3F)sc21	0	-	0	0	-
CCN1CCN(C(c2nnnn2Cc2ccc3c(c2)OCO3)C(C)C)CC1 (stereo not drawn)	0	-	0	0	-
Cc1ccc(N(C(C)C(=O)NCc2ccncc2)S(C)(=O)=O)cc1C (stereo not drawn)	0	0	0	0	-
c1csc(CNc2ncnc3sccc23)c1	0	-2.9	0	0	0.066
CCOC(=O)c1c(NC(=O)CSc2nc3ccccc3o2)sc(C(C)=O)c1C	0	-3.3	0	0	0.059
CCOc1cc(C)c(S(=O)(=O)NC2CC(C)(C)NC(C)(C)C2)cc1C	0	-3.55	0	0	0.066
O=C1OCC2=C1C(c1ccc(F)cc1)CC(=O)N2c1ccccc1 (stereo not drawn)	0	3.1	0	0	0
O=C(Nc1cccc(S(=O)(=O)N2CCCCCC2)c1)c1ccc2c(c1)OCO2	0	-3.6	0	0	0
O=C(NNC(=O)C1CC(c2cccnc2)=NO1)Nc1ccccc1F (stereo not drawn)	0	0	0	0	-
CCn1c(COc2cccc(C)c2C)nnc1SCC(=O)N1CCN(c2ccc(OC)cc2)CC1	0	0	0	0	-
COc1cccc(/C=N/NC(=O)c2cc3c(OC)cccc3[nH]2)c1OC	0	-	0	0	0
